# CHT block: human CHT choline transport inhibition; Q9GZV3; CHT-expressing cells, membrane potential dye, choline response; stronger effect = lower value; B-score at 10 µM; actives 0.86% (n = 310,000);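 active = B-score over 3 SD under the library average, and starting fluorescence ratio not unusually high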;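 also: choline stimulus applied at its EC90 after an EC20 pre-addition; B-score computed on integrated fluorescence ratio after choline addition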
# Target sequence (Q9GZV3 whole entry, looked up): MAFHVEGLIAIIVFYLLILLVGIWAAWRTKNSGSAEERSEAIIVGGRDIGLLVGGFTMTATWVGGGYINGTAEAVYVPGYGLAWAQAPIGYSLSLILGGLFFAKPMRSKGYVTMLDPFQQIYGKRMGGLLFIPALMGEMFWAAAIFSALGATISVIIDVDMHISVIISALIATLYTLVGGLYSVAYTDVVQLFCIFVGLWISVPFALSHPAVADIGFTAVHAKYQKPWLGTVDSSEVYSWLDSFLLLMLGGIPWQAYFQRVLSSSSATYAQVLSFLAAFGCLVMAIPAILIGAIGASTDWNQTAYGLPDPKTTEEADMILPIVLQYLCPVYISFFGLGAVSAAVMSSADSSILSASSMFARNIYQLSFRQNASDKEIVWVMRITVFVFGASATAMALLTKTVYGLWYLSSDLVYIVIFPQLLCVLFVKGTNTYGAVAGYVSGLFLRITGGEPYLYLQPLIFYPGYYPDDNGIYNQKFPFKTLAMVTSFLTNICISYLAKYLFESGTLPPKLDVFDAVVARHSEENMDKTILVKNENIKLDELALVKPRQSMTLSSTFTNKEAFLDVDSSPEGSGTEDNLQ
# EP2 antag: inhibitors of human EP2 prostaglandin E2 receptor; C6 glioma cells expressing human EP2, cAMP TR-FRET; cells stimulated with saturating PGE2; inhibition, % at 25 µM; actives 0.52% (n = 260,000); AID 1422;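 active = percent inhibition above 40 after rounding to a whole number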;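 also: rat C6 glioma host cells with rolipram phosphodiesterase inhibitor present; the protocol text gives 20 µM as final concentration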
# CHT allo act: allosteric activators of human choline transporter CHT; CHT-expressing cells, membrane potential dye, choline EC20; stronger effect = higher value; LV-AA mutant CHT in HEK293 cells; B-score at 10 µM; AID 488977; actives 0.49% (n = 310,000);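 active = initial fluorescence not abnormally high and integrated response B-score, plate-corrected, over 3 SD above library mean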
# EP2 modulator: modulates human prostaglandin E2 receptor EP2 signaling; P43116; AID 940; induction, % at 25 µM; actives 0.83% (n = 260,000); EP2-expressing cells, cAMP HTRF FRET, PGE2 co-stimulation;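 active = compounds whose cAMP rise, as percent of the full-agonist control response, exceeds 60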;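 also: rat C6 glioma line stably carrying human EP2 under a CMV promoter; the protocol text gives 20 µM as final concentration; 100% = response of wells given 1 µM PGE2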
# CHT act confirm: confirmation of human choline transporter (CHT) activators; shares compounds with CHT allo act; CHT-expressing cells, membrane potential dye fluorescence (FDSS); % of choline EC20–EC90 response window; HEK293 expressing CHT LV-AA mutant; choline added at its EC20; activation, % at 10 µM; actives 91% (n = 2,500);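 active = primary screen active, with duplicate mean activation above negative control mean plus 3 SD, cut at about 11% in these data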
# HEK293 MP dye: activity in parental HEK293 cells lacking CHT | membrane potential dye fluorescence (FDSS); measured after EC20 choline addition | ratio readout change at 10 µM, hits read low | AID 623908 | actives 62% (n = 2,500) | shares compounds with CHT allo act;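 active = duplicate-averaged ratio beyond 3 SD from buffer wells, up or down, though filed actives are nearly all decreases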
# * marks the source's active call; other numbers are inactive results; i = inactive; / = no result shown. A selection: hits, their analogues and other compounds. The true share with any hit is near 2%.
SMILES,CHT block,EP2 antag,CHT allo act,EP2 modulator,CHT act confirm,HEK293 MP dye
COCCNC(=O)/C(C#N)=C/c1c(N2CCN(c3ccccc3)CC2)nc2ccccn2c1=O,i,/,i,/,/,/
CCCCCCCCCCCCCCCC[N+](C)(C)CCN(Cc1ccc(OC)cc1)c1ncccn1,i,/,i,/,18*,-60*
CCC(CN1CCCCC1)NC(=O)Cc1c(C)nn(-c2ccccc2C)c1C (stereo unspecified),/,4,/,-8,/,/
CNC(=S)N/N=C/c1cc(C)n(-c2ccc(Cl)c(Cl)c2)c1C,i,17,9.3*,5,8,i
CCOc1ccc(-c2cc(C(=O)NCCCN3CCOCC3)c3ccccc3n2)cc1,i,/,i,/,/,/
Cc1cc(N2CCOCC2)c2c(N)c(Br)cc(C)c2n1,i,19,9.8*,-17,45*,-66*
COc1ccc(C2=NC(C)(C)Cc3cc(OC)c(OC)cc32)cc1OC,i,/,i,/,72*,-83*
CCCOc1c(OC)cccc1C1CC(=O)Nc2cc3c(cc21)OCCO3 (stereo unspecified),i,4,i,47,10,i
CCOc1cc(C2C(C(=O)OC)=CN(Cc3ccc(Cl)cc3)C=C2C(=O)OC)ccc1O,i,/,i,/,20*,i
COc1cccc(-c2ocnc2C(=O)Nc2ccccc2C(=O)N2CCCC2)c1,/,3,/,-74,/,/
CCCC(=O)N/C(N)=N/c1nc(C)c2ccccc2n1,i,9,i,-6,36*,-46*
CCOC(=O)c1c(C)c(C)n(Cc2cccc(OC)c2OC)c1C,i,3,i,52,/,/
COC(=O)c1c(NC(=O)CC2SC(N)=NC2=O)sc2c1CCC(C)C2 (stereo unspecified),i,8,i,2,/,/
CC(C)(C)OC(=O)[C@H]1[C@H](c2ccc([N+](=O)[O-])cc2)C2(C(=O)c3ccccc3C2=O)C2c3ccccc3C=NN21 (stereo partly specified),i,8,i,7,37*,i
CCc1nc2ccc(Cc3ccc4nc(CC)[nH]c4c3)cc2[nH]1,i,/,7.1*,/,49*,-52*
Cc1cc(C)c2cc3c(N)c(C(=O)N4CCCCC4)sc3nc2c1,/,16,/,-86,/,/
CC(NC(=O)c1cccc(OC2CCN(C3CCN(C)CC3)CC2)c1)c1ccccc1 (stereo unspecified),i,/,i,/,/,/
CCCCCCCCn1c(N2CCN(c3cccc(Cl)c3)CC2)nc2c1c(=O)[nH]c(=O)n2C,i,4,i,44,/,/
O=C(Nc1ccc2nc(-c3ccc(Br)o3)[nH]c2c1)c1cccs1,i,13,i,-15,/,/
COc1ccc(-c2nc3ccccc3n2OC(C)C(=O)O)cc1 (stereo unspecified),i,6,i,8,/,/
COc1ccc(NC2=C(c3ccc(OC)cc3)C(=O)c3ccccc32)cc1,i,7,i,-15,/,/
Cc1cnccc1CN(C)C(=O)CC1C(=O)NCCN1CC1CCCCC1 (stereo unspecified),i,8,7.7*,-6,0,i
N#Cc1c(-c2cccnc2)cc(-c2ccc(F)cc2)[nH]c1=O,/,11,/,-10,/,/
O=C(NN1C(=O)/C(=C/c2ccc(O)cc2)SC1=S)c1ccccc1O,i,/,i,/,/,/
CCOC(=O)c1sc(NC(=O)Cc2ccccc2OC)nc1C,i,/,i,/,15*,i
SMILES,CHT block,EP2 antag,CHT allo act,EP2 modulator,CHT act confirm,HEK293 MP dye
Cc1cc2nc(C)n(CCCN)c2cc1C,i,2,8.4*,15,69*,-73*
Cc1ccc2c(c1)c1c3n2CCN(CC(O)CNC(C)C)C3CCC1 (stereo unspecified),i,/,i,/,17*,-31*
O=C(NCC(c1ccco1)N1CCc2ccccc21)c1cccc([N+](=O)[O-])c1 (stereo unspecified),i,/,i,/,23*,i
O=C(NC1(c2ccccc2F)CCCC1)c1cnc(N2CCOCC2)nc1,/,10,/,15,/,/
CCc1nn(CC(=O)NCc2cccs2)c(=O)c2cc3sc(C)cc3n12,/,/,/,1,/,/
CCN(c1ccccc1)S(=O)(=O)c1ccc(C(=O)N(CCCN(C)C)c2nc3cc4c(cc3s2)OCO4)cc1,i,/,i,/,43*,-37*
COC(=O)COc1ccc(S(=O)(=O)N2CCN(c3ccccc3F)CC2)cc1Cl,/,19,/,-81,/,/
Cc1nc2c(-c3ccccc3)c(C)nn2c(NCCCO)c1C,/,/,/,-42,/,/
COc1cc(Nc2ccc(S(=O)(=O)N3CCN(C)CC3)cc2[N+](=O)[O-])cc(OC)c1,i,/,i,/,9,-21*
CCN1CCN(c2c(Cl)cccc2NC(=O)c2ccco2)CC1,i,10,7.6*,29,54*,-33*
C=CCOC(=O)C1=C[C@@H](c2ccc(Br)cc2)[C@H](CCCO)[C@@H](OCC)O1,i,7,6.7*,17,25*,i
NC(=O)C1CC(=O)N(c2ccc(OCc3ccccc3)cc2)C1 (stereo unspecified),/,9,/,-11,/,/
Cc1cc(=O)oc2cc(OCC(=O)N3CCC(O)CC3)c(Cl)cc12,i,/,i,/,25*,-21*
Cc1cc(Cl)ccc1OC(C)C(=O)NCCc1ccc2c(c1)OCCO2 (stereo unspecified),i,10,i,-59,9,i
COCCn1c(COc2ccc(Cl)cc2)n[nH]c1=S,/,8,/,-13,/,/
NC(=O)C1(N2CCCCC2)CCN(S(=O)(=O)c2ccc3c(c2)CCC(=O)N3)CC1,/,5,/,-22,/,/
O=C(c1ccncc1)N1CCC(n2nnc(-c3ccc(F)cc3)n2)CC1,/,/,/,-37,/,/
CC(=O)NC1(c2ccccc2F)CCN(Cc2ccc(-n3cccn3)cc2)CC1,/,7,/,18,/,/
Cc1c(C(=O)N/N=C/c2cccnc2)sc(=S)n1C,i,4,i,9,41*,-41*
CCCC(c1nnnn1C1CCCC1)N(Cc1ccco1)Cc1cc2cccc(C)c2[nH]c1=O (stereo unspecified),/,9,/,58,/,/
Cn1c(C(=O)NC2CC2)cc2c(=O)n(C)c3ccccc3c21,i,12,i,3,36*,-30*
COc1cccc(C2=NN(C(=O)c3ccc(C)o3)C(O)(C(F)(F)F)C2)c1 (stereo unspecified),i,1,i,51,/,/
COc1cc([N+](=O)[O-])ccc1NC(=O)C[n+]1cccc(C)c1,i,12,i,14,/,/
CC1CCCC(C)N1C(=O)CSc1nc2ccccc2n1CC(=O)N1CCOCC1 (stereo unspecified),/,1,/,4,/,/
COc1cccc(C2Nc3ccc(C(=O)O)cc3C3C=CCC32)c1 (stereo unspecified),/,16,/,8,/,/
Cn1c(=O)sc2cc(S(=O)(=O)Nc3ccc(Oc4cccnc4)cc3)ccc21,/,5,/,-85,/,/
Cc1ccn2c(Nc3ccccc3C)c(-c3cccnc3)nc2c1,i,3,i,23,41*,-49*

# Compound activity deposited in PubChem BioAssay by several laboratories.
